Marburg entry = Marburg virus entry inhibition | Marburg virus pseudotype entry/binding inhibition, cell-based | Potency, µM (top dose mostly 49.2 µM), hits mostly inhibitors | actives 6.5% (n = 18,000) | AID 720532
LASV entry inh = blocks Lassa virus binding or cell entry; actives 4.1% (n = 18,000); Lassa virus pseudotyped entry inhibition, cell-based qHTS; Potency, µM (doses to about 49.2 µM), hits mostly inhibitors; AID 720533
Large screens that a line does not name were inactive; ! = not active in a repeat. Hits are enriched below; roughly 7.1% of the tested compounds scored in any of these assays. Calls come from the whole dose curve; tested in HEK293 cells.

Cc1c(N)nc([C@H](CC(N)=O)NC[C@H](N)C(N)=O)nc1C(=O)N[C@H](C(=O)N[C@H](C)[C@@H](O)[C@H](C)C(=O)N[C@H](C(=O)NCCc1nc(-c2nc(C(=O)NCCCCN=C(N)N)cs2)cs1)[C@@H](C)O)[C@@H](O[C@@H]1O[C@@H](CO)[C@@H](O)[C@H](O)[C@@H]1O[C@H]1O[C@H](CO)[C@@H](O)[C@H](OC(N)=O)[C@@H]1O)c1cnc[nH]1	Marburg entry 4µM, LASV entry inh 3.2µM
C=C[C@]1(C)C[C@@H](OC(=O)CO)[C@]2(C)[C@H](C)CC[C@]3(CCC(=O)[C@H]32)[C@@H](C)[C@@H]1O	none
CC(=O)[C@]12[C@H](c3ccccc3)[C@@H]3CCN(C(=O)N[C@H]1c1ccccc1)[C@@]32C	none
CCCCCCCC/C=C\CCCCCCCC(=O)NC(C)C(=O)O (stereo unspecified)	none
CC(CN(C)C)CN1c2ccccc2Sc2ccccc21 (stereo unspecified)	Marburg entry 11µM, LASV entry inh inconclusive
COC(=O)CC=C[C@H](C)[C@@H](NC(=O)C(F)(F)F)c1ccccc1Br	none
COP(=O)(OC)[C@@H](O)C(Cl)(Cl)Cl	LASV entry inh 4µM
CN(C)CCc1cc2c(c3c1ccc1ccccc13)OCO2	Marburg entry 13µM, LASV entry inh inconclusive
CCOC(=O)[C@@]12[C@@H]3[C@@H](CCN3C(=O)N[C@H]1c1ccccc1)C2(C)C	none (no result: LASV entry inh)
CCC=CCCC(OC(=O)c1ccc(Br)cc1)C1=CCCCC1=O (stereo unspecified)	none
C=C1C(=O)O[C@@H]2[C@H]3O[C@]3(C)CCC=C(C)CC[C@@H]12	Marburg entry 16µM, LASV entry inh 22µM
CC(C)COCC(CN(Cc1ccccc1)c1ccccc1)N1CCCC1 (stereo unspecified)	Marburg entry 6.31µM, LASV entry inh 14.1µM!
C=C(CCN1C=C(C(=O)OCC)C(c2ccccc2)NC1=O)c1ccc(Cl)cc1 (stereo unspecified)	none
COC1=CC(=O)C(O)=C/C1=C\C=C\c1ccccc1	Marburg entry 15.8µM
COc1cc(CC(=O)OCC2=C[C@H]3[C@@H]4C(C)(C)[C@]4(OC(C)=O)[C@H](OC(=O)Cc4ccccc4)[C@@H](C)[C@]3(O)[C@@H]3C=C(C)C(=O)[C@@]3(O)C2)ccc1O	Marburg entry inconclusive, LASV entry inh 13µM
Cc1ccc(CN2CC(N3CCN(C(=O)c4ccco4)CC3)CS2(=O)=O)cc1 (stereo unspecified)	none
CCc1nc(CN2CCOc3ccc(C(O)C4CCCCC4)cc3C2)c(C)[nH]1 (stereo unspecified)	Marburg entry 13µM, LASV entry inh inconclusive
CC1CCC2C(C)C(=O)OC3O[C@]4(C)CCC1[C@@]32OO4 (stereo partly specified)	none
CC=Cc1cc2ccccc2c2c(C(=O)OC)c(C(=O)OC)c(C(=O)OC)n12	Marburg entry inconclusive
CN1C=CC(=O)[C@@H](O)[C@@H]1c1ccccc1Br	none
C[C@H](NCc1ccccc1)c1ccccc1	none
CN1CCC[C@H]1c1cccnc1	none
COc1cccc([C@H]2NC(=O)CC=C[C@H](C)[C@@H](c3cccc(OC)c3)NC(=O)CC=C[C@H]2C)c1	Marburg entry inconclusive
O=c1ncccn1[C@@H]1O[C@H](CO)C(O)[C@@H]1O (stereo partly specified)	none
COc1cc(OC)c(OC)cc1CN1CCOc2ccc(CN3CCN(C(C)=O)CC3)cc2C1	none
CC1=C(C(=O)Nc2ccc3n[nH]c(C)c3c2)C(c2ccc(C(F)(F)F)cc2)CC(=O)N1 (stereo unspecified)	Marburg entry inconclusive
COc1cc(C(CC2=CCCCC2)NC(=O)C(F)(F)F)cc(OC)c1OC (stereo unspecified)	none
CC1=CC[C@@H](COc2ccccc2)O[C@@]2(C1)C(=O)Nc1ccccc12	none
O=C1C2=C(C(=O)c3ccccc31)[C@H]1O[C@](c3ccsc3)(Cc3c1ccc1ccccc31)O2	none
COc1ccc(CNC(=O)/C=C\c2ccc3[nH]cc(CCN(C)C)c3c2)cc1	Marburg entry 22.4µM
CCC1(C2CCN(Cc3ccccc3Cl)CC2)NC(=O)N(CC2COc3ccccc3O2)C1=O (stereo unspecified)	Marburg entry inconclusive
CCN1CCC(CC(=O)Nc2n[nH]c3nnc(-c4cccc(F)c4F)cc23)CC1	none (no result: LASV entry inh)
O[C@H]1C[C@H](c2ccccc2)N(Cc2cccs2)C[C@H]1n1cc(-c2ccc(F)cc2)nn1	Marburg entry inconclusive
C=C1C[C@H]2[C@@H]3C=C(C)C4=CC(=O)CC[C@]4(C)[C@H]3CC[C@]2(C)[C@@]1(OC(C)=O)C(C)=O	Marburg entry 13µM!, LASV entry inh inconclusive
CN1C[C@H](C(=O)N[C@@]2(C)O[C@@]3(O)C4CCCN4C(=O)C(Cc4ccccc4)N3C2=O)C[C@H]2c3cccc4[nH]cc(c34)C[C@H]21 (stereo partly specified)	none
Cc1cc(=O)oc2cc(OCc3cn(CC(=O)c4ccc(O)cc4)nn3)ccc12	none
COCOc1c2c(c(OCOC)c3c(OCOC)cccc13)C(=NNS(=O)(=O)c1ccc(C)cc1)C1=C2CCCC1	Marburg entry inconclusive
CCN1C(=NCc2cccc(C(F)(F)F)c2)NC(c2cccs2)C(C(=O)OC)=C1C (stereo unspecified)	Marburg entry inconclusive
COc1ccc2c(c1)OC(C)(C)C(c1ccccc1)C2c1ccc(OCCN2CCCC2)cc1 (stereo unspecified)	Marburg entry 4.5µM, LASV entry inh inconclusive
COC(=O)N1CCN(C(=O)Cc2ccc(Cl)c(Cl)c2)C(CN2CCCC2)C1 (stereo unspecified)	Marburg entry inconclusive
C=C1CCC(O)C/C1=C\C=C1/CCCC2(C)C1CCC2C(C)/C=C/C(C)C(C)C (stereo unspecified)	none
C=CCCCC=C(C)[C@H](OCc1ccc(OC)cc1)[C@H](CCC=C(C)C(N)=O)OC	none
C[C@@H](Cc1ccccc1)NCCC(c1ccccc1)c1ccccc1	Marburg entry 7.9µM, LASV entry inh inconclusive
CC(=O)O[C@H]1C2[C@@H](OC(=O)Cc3ccccc3)[C@@H](C)C[C@]2(OC(C)=O)C(=O)/C(C)=C/[C@@H]2[C@H](CC[C@@]13CO3)C2(C)C (stereo partly specified)	Marburg entry inconclusive
CC(=O)OC1CC(OC(C)=O)[C@]2(C)C(CC(=O)[C@]3(C)C2CC[C@@]2(C)C(c4ccoc4)OC(=O)C4O[C@@]423)C1(C)C (stereo partly specified)	none
O=S1(=O)CCSCCN1Cc1ccc(Cl)cc1	none
O=C(O)P(=O)(O)O	none
O=C(NCCc1nnc2n1CCN(CC1CC=CCC1)CC2)c1ccc(F)cc1 (stereo unspecified)	none
C[C@@]12CCC(O)C[C@H]1CCC1C2CC[C@]2(C)C(=O)CCC12 (stereo partly specified)	none
CCOC(=O)CN[C@@H](C(=O)N1CC[C@H]1C(=O)NCc1ccc(/C(N)=N/O)cc1)C1CCCCC1	none
CC(NCCC(c1ccccc1)c1ccccc1)c1ccccc1 (stereo unspecified)	Marburg entry 11µM, LASV entry inh inconclusive
CN1Cc2ccccc2[C@@H]2c3cccc4[nH]cc(c34)C[C@H]21	Marburg entry 8.9µM, LASV entry inh 10µM
COc1ccc(O[C@H]2C=C[C@@H](c3ccccc3)O[C@H]2COC(=O)CCC(C)=NOCC[C@@H]2C=C[C@H](OC(C)=O)[C@@H](COC(C)=O)O2)cc1	none
N=c1ccn2c(n1)OC1C(O)C(CO)OC12 (stereo unspecified)	Marburg entry 0.71µM, LASV entry inh inconclusive
c1ccc([C@H]2CNCc3ccccc32)cc1	none
CC(=O)OC[C@H]1O[C@H](CCON=C(C)CCN2CCCCc3nc(C)c(C)cc32)C=C[C@H]1OC(C)=O	none
Cc1ccc(CN2[C@@H](CC(C)C)COc3c(Cl)cccc3S2(=O)=O)cc1	none
CCCCCCC[n+]1ccc(-c2cc[n+](CCCCCCC)cc2)cc1	none
C=C1C[C@H](OC(=O)C(C)(O)CCl)C2C(=C)C(=O)O[C@@H]2C2C1C[C@H](O)[C@]2(O)CCl (stereo partly specified)	Marburg entry 20µM, LASV entry inh inconclusive
COC(=O)N[C@@H](c1ccco1)C(C(C)=O)C(=O)OC (stereo partly specified)	none
C=CC[C@@H]1C=C[C@@H](ON=C2[C@H]3CCn4c(=O)n(-c5ccccc5)c(=O)n4[C@@H]3[C@H](O)[C@@H]3O[C@H]23)[C@@H](CO)O1	none
CCOC(=O)NN=C1C[C@@H](O)[C@@H](O)[C@@H]2[C@H]3C(=O)N(c4cccc(Oc5ccccc5)c4)C(=O)[C@@H]3CC[C@@H]12	none
